Compound activity deposited in PubChem BioAssay by NMMLSC.
The list is not random: actives were taken first. Their share in the collection is about 1.2%.
RGS8-Gao reg: modulates binding of RGS8 to human Galphao | AID 1423 | 0.34% of 220,000 active | response (percent of control binding), % at 10 µM | multiplexed bead flow cytometry; actives lie on both sides; in the data active means response below about 60% or above about 140%; inactive means in between;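 further: Galphao activated as the GDP aluminium fluoride complex binding bead-coupled RGS8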
Target sequence (P09471 whole entry, looked up): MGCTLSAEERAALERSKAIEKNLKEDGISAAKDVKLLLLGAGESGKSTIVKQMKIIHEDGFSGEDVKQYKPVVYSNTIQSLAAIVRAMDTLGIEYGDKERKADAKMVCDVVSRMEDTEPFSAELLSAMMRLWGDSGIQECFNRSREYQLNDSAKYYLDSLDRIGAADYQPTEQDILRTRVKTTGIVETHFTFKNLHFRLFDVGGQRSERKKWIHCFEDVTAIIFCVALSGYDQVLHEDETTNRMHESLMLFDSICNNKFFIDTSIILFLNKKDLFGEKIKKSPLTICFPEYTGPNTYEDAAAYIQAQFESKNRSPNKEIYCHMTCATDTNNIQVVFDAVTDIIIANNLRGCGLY
Avidin bead fluor: avidin bead compound fluorescence profile | Avidin beads, compound fluorescence 488/530 nm, flow cytometry; hits give high values | fluorescence (KMESF) at 10 µM | 0.38% of 220,000 active | AID 1775; in the data active means fluorescence above about 47
RGS16-Gao: RGS16-Galphao interaction regulator (human); O15492+P09471; AID 1441; 0.38% of 220,000 active; binding response (% of control), % at 10 µM; bead-based flow cytometry RGS16-Galphao binding, fluorescence; actives lie on both sides;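 further: Galphao activated by GDP with aluminum fluoride before binding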
RGS7-Gao reg: regulators of human RGS7-Galphao interaction; Multiplexed bead flow cytometry, RGS7-Galphao binding; actives lie on both sides; binding response (% of control), % at 10 µM; 0.35% of 220,000 active; in the data active means binding response below about 49% or above about 150%; inconclusive means no clear call, values can overlap the other calls; inactive means in between;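 further: fluorescent Galphao held in activated GDP-AlF4 state binding bead-coupled RGS7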
GSH fluor: compound fluoresces at 488/530 nm on GSH beads. GSH beads flow cytometry, compound fluorescence 488/530 nm; hits give high values. fluorescence (KMESF) at 10 µM. 0.25% of 190,000 active. AID 1776; in the data active means fluorescence above about 89;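 further: glutathione beads carrying GST-tagged Bcl family fusion proteins plus one bare bead set; values are compound well signal with DMSO vehicle wells as background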
RGS4-Gao reg: modulates binding of RGS4 to human Galphao | P09471 | Multiplexed bead flow cytometry; actives lie on both sides | binding response (% of control), % at 10 µM | 0.33% of 220,000 active | AID 1415; in the data active means binding response below about 49% or above about 150%; inactive means in between;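 further: fluorescent Galphao activated with aluminum fluoride binding bead-coupled RGS4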
RGS-Gao: RGS4-Galphao interaction regulator (human). shares compounds with RGS16-Gao. multiplexed bead flow cytometry, RGS–Galpha-o binding. 99% of 1,600 active. AID 1504. RGS4–Galpha-o binding response, % at 10 µM;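 further: fluorescently labeled Galpha-o bound to GDP with aluminium fluoride binding biotinylated RGS beads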
Avidin counter: biotin-avidin bead binding disruption counter-screen; AID 1783; shares compounds with RGS16-Gao; 1,700 tested, under 10 active; streptavidin beads, fluorescein-biotin binding, flow cytometry; inhibition, % at 10 µM;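 active means inhibition above 50%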;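 further: median green fluorescence of gated singlet beads compared with DMSO control wells; 0% = DMSO wells and 100% = complete loss of bead fluorescence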
RGS8-Gao single: RGS8-Galphao interaction regulation, single point confirmation | shares compounds with RGS16-Gao | bead-based flow cytometry RGS8-Galphao binding, fluorescence; actives lie on both sides | binding response (% of control), % at 10 µM | 3% of 1,700 active; in the data active means binding response below about 72% or above about 130%; inactive means in between;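 further: Galphao activated as GDP AlF4 complex before binding bead RGS8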
RGS7-Gao confirm: RGS7-Galphao interaction regulation, single point confirmation; shares compounds with RGS16-Gao; bead-based flow cytometry RGS7-Galphao binding; actives lie on both sides; response (percent of control binding), % at 10 µM; 7.8% of 1,700 active; AID 1837; in the data active means response below about 75% or above about 130%; inactive means in between;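 further: fluorescent Galphao activated with GDP and aluminum fluoride binding bead-coupled RGS7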
RGS16-Gao conf: confirmation of regulators of human RGS16-Galphao interaction. response (% of control binding), % at 10 µM. 4% of 1,700 active. shares compounds with RGS16-Gao. bead-based flow cytometry, RGS16-Galphao binding; actives lie on both sides; in the data active means response below about 74% or above about 130%; inactive means in between;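 further: Galphao activated as the GDP aluminium fluoride complex binding bead-coupled RGS16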
RGS4-Gao single: RGS4-Galphao interaction regulation, single point confirmation; binding response (% of control), % at 10 µM; RGS4-Galphao binding, multiplexed bead flow cytometry; actives lie on both sides; 4% of 1,700 active; shares compounds with RGS16-Gao; in the data active means binding response below about 74% or above about 130%; inactive means in between
RGS19-Gao single: confirmation of regulators of human RGS19-Galphao interaction; shares compounds with RGS16-Gao; bead-based flow cytometry RGS19-Galphao binding; actives lie on both sides; response (percent of control binding), % at 10 µM; 5% of 1,700 active; in the data active means response below about 50% or above about 160%; inactive means in between;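 further: 100% = no compound control and 0% = blank background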
Target sequence (P09471 whole entry, looked up): as above
Target sequence (P49795 whole entry, looked up): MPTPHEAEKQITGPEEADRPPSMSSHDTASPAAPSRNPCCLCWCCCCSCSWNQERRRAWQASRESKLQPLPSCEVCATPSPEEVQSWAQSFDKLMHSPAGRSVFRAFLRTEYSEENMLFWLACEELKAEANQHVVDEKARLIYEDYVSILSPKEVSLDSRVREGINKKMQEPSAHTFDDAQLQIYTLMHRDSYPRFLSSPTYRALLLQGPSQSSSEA
* = called active by the depositor; i = inactive; ? = inconclusive; / = no result given; [ ] = dose if it differs, or a comment. Unless noted, how the calls were made is not given here.

SMILES | RGS8-Gao reg | Avidin bead fluor | RGS16-Gao | RGS7-Gao reg | GSH fluor | RGS4-Gao reg | RGS-Gao | Avidin counter | RGS8-Gao single | RGS7-Gao confirm | RGS16-Gao conf | RGS4-Gao single | RGS19-Gao single
OCc1cc(-c2ccc(Cl)c(Cl)c2)on1 | 101.5 | 11 | 100.2 | 96.3 | 12 | 100.8 | / | / | / | / | / | / | /
CC(=O)Nc1ccc(S(=O)(=O)NCC(=O)OCC(=O)N2CCN(c3ccccc3)CC2)cc1 | 71.3 | 1 | 21.3* | 79.4 | 12 | 82.4 | 82.4* | -2.2 | 98.2 | 89.5 | 95.3 | 93.5 | 82.1
O=C(O)c1ccc(/C=N/N2CCN(Cc3ccc(Cl)cc3)CC2)cc1 | 148.2*[activator] | 14 | 262.3 | 125.4 | 12 | 116.5 | 116.5* | -1.6 | 97.5 | 82.5 | 92.6 | 91.4 | 82.8
Cc1ccc2cc(CCNS(=O)(=O)c3ccc(F)cc3)c(=O)[nH]c2c1 | 97.6 | 7 | 99.3 | 94.7 | 23 | 96.2 | / | / | / | / | / | / | /
CCOc1c(O)ccc(C2NC(=O)N(C)C(C)=C2C(=O)OC)c1[N+](=O)[O-] (stereo unspecified) | 80.5 | 168* | 89.3 | 435.6*[activator] | 20 | 130.4 | 130.4* | -0.2 | 97.5 | 97.6 | 97.4 | 97.5 | 99.8
S=C(NCc1ccccc1)N1CCCCC1 | 92.7 | 10 | 89.4 | 89.4 | 19 | 89.6 | / | / | / | / | / | / | /
CCN(CC)c1ccc(NC(=O)Nc2cccc(C(C)=O)c2)cc1 | 5.3* | -5 | -17.1* | -3.4* | 36 | -7.5* | / | 1.1 | 96.9 | 93.8 | 97.2 | 91.6 | 95.6
C=CCN(CC(=O)NCc1ccccc1)C(=O)c1csnn1 | / | / | / | / | 49 | / | / | 1.4 | 99.8 | 99.8 | 99.2 | 100.0 | 91.2
CCn1c2ccccc2c2cc(NC(=O)COC(=O)c3cc(Cl)c(N)cc3OC)ccc21 | 100.9 | 8 | 97.2 | ? | / | 100.6 | / | / | / | / | / | / | /
Cc1ccc(-c2nc3cccnc3s2)cc1NS(=O)(=O)c1ccc2c(c1)CCCC2 | 46.4* | 2 | 28.9 | 32.5* | 16 | 27.8* | / | 0.1 | 104.4 | 102.4 | 103.0 | 104.3 | 107.5
COC(=O)c1ccc(Nc2nc(C)cc(C)n2)cc1 | 98.7 | 42 | 99.8 | 101.6 | 14 | 96.9 | / | / | / | / | / | / | /
C/C(=N\Nc1ccc([N+](=O)[O-])cc1[N+](=O)[O-])C(C)C(C)C (stereo unspecified) | 100.8 | 4 | 93.5 | 97.0 | 12 | 97.5 | / | / | / | / | / | / | /
CN1C(=O)c2ccccc2C(C(=O)NCCCN2CCCC2=O)C1c1c[nH]c2ccccc12 (stereo unspecified) | 101.9 | 10 | 101.9 | 102.8 | 6 | 104.6 | / | / | / | / | / | / | /
CC#CC[N+](C)(C)CCCCCCCCCC | 115.2 | 47* | 156.2 | ? | / | 170.3*[activator] | / | 0.5 | 104.8 | 106.9 | 103.9 | 105.6 | 106.8
Nc1nc(SCC(=O)N2CCOCC2)n[nH]1 | 103.7 | 46 | 127.1 | 189.5*[activator] | 15 | 128.7 | 128.7* | 0.3 | 106.2 | 111.8 | 110.8 | 110.5 | 103.3
Cc1cccc(-c2nc(CSCC(=O)NCCCN3CCOCC3)c(C)o2)c1 | 99.7 | 7 | 104.5 | 103.3 | 14 | 101.8 | / | / | / | / | / | / | /
O=C(c1cnccn1)N(Cc1cccs1)C1(C(=O)NC2CCCCC2)CCCCC1 | 135.4 | 12 | 245.6*[activator] | 108.1 | 18 | 114.9 | 114.9* | 1.6 | 97.8 | 66.7* | 90.8 | 76.0 | 79.0
O=C(CCCOc1ccc(Cl)cc1Cl)Nc1ccncc1 | / | / | / | / | 40 | / | / | 0.1 | 104.3 | 95.7 | 106.1 | 100.9 | 99.1
COC(=O)c1ccc(/C=C(\C#N)c2ccccn2)cc1 | 98.1 | 8 | 97.1 | 98.4 | 13 | 99.9 | / | / | / | / | / | / | /
CCN(c1ccc(N=Cc2c(O)n(Cc3ccc(OC)cc3)c(=O)c3ccccc23)cc1)C(C)C | 102.8 | 19 | 120.0 | 162.5*[activator] | 155* | 123.6 | 123.6* | 2.0 | 115.8 | 309.2*[activator] | 193.7*[activator] | 220.6*[activator] | 472.9*[activator]
CCOC(=O)/C(C#N)=C/Nc1cc(C(=O)OCC)cc2c(OC)c(OC)ccc12 | 16.9* | -1 | -5.8* | ? | / | -4.8* | / | -1.0 | 99.5 | 95.5 | 96.4 | 95.2 | 95.3
COc1cccc(CN2CCN(Cc3ccc(O)cc3)CC2CCO)c1 (stereo unspecified) | 100.5 | 9 | 102.2 | 99.9 | 12 | 101.8 | / | / | / | / | / | / | /
CC(C)Nc1nnc(SC(C)C(=O)Nc2ccc(Cl)cn2)s1 (stereo unspecified) | 97.6 | 11 | 91.0 | 98.9 | 15 | 93.6 | / | / | / | / | / | / | /
CCN(CC)c1ccc(N2C(=O)/C(=C\c3cccs3)SC2=S)cc1 | / | / | / | / | 27 | / | / | 1.1 | 95.0 | 90.3 | 92.5 | 92.6 | 108.7
CC1CCN(Cc2c(C(=O)O)nnn2-c2nonc2N)CC1 | 98.2 | 11 | 98.5 | 97.5 | 26 | 100.7 | / | / | / | / | / | / | /
CSc1nc(-c2ccccc2)nn1S(=O)(=O)c1ccccc1 | 104.4 | 96* | 199.2*[activator] | 171.2*[activator] | 19 | 173.2*[activator] | / | -2.3 | 103.7 | 104.6 | 104.0 | 103.3 | 102.7
Cn1cc(Br)c(C(=O)Nc2ncc(Br)s2)n1 | 14.2* | 0 | 8.7* | 11.9* | 8 | 15.3* | / | 1.3 | 102.3 | 90.4 | 97.5 | 91.6 | 99.9
CCCCn1c(=S)[nH]c2c(oc3ccc(Cl)cc32)c1=O | 5.1* | -3 | -19.1* | 7.1* | 21 | -5.2* | / | -2.4 | 105.7 | 108.2 | 104.5 | 101.1 | 109.4
CCOCCNC(=O)c1ccccc1C(=O)NCCOCC | 102.2 | 16 | 123.2 | 99.5 | 9 | 109.9 | / | / | / | / | / | / | /
CCN(CC)S(=O)(=O)c1cccc(-c2nnc(SCC(=O)NC)n2CCc2ccccc2)c1 | 99.6 | 161* | 110.9 | 245.9*[activator] | 26 | 127.8 | 127.8* | 0.6 | 100.6 | 104.7 | 103.1 | 101.8 | 114.3
